Vaccinia pol inh – blocks vaccinia virus processive DNA synthesis; in vitro processive DNA synthesis, absorbance read-out; hits give low values; normalized absorbance, % (test concentration not listed); actives 0.94% (n = 46,000); in the data active means normalized absorbance mostly below about 85%, no sharp cut-off; inactive means mostly above about 86%
Active calls of the source: *. The sample as a whole holds a higher share of hits than the screen did.

SMILES	Vaccinia pol inh
C=CCN(CC=C)c1nn[nH]n1	60*
O=C(Cc1csc(Nc2ccc(Cl)cc2)n1)NCc1ccccc1	100
CCN(CC)S(=O)(=O)c1ccc(-c2nc3ccccc3s2)cc1	99
O=c1c2nnn(Cc3ccc(F)cc3)c2ncn1Cc1ccc(F)cc1	69*
Cn1nnnc1SCC1=C(C(=O)O)N2C(=O)C(NC(=O)C(OC=O)c3ccccc3)C2SC1 (stereo not drawn)	99
S=C(Nc1cccc(Cl)c1)Nc1cccc(Cl)c1	95
Cc1ccc(N2CC(=O)SC23CCCCC3)cc1	100
Cc1ccc2cc3cc(C(=O)NCCCN4CCCCCC4)sc3nc2c1	66*
Cc1cc(C)c2nc(NC(=O)Cc3ccccc3)sc2c1	98
Cc1ccc(NC(=O)Cn2cc(/C=C3/NC(=O)NC3=O)c3ccccc32)cc1	101
COc1ccc2c(c1)c1c3n2CCN(C2CCCCC2)C3=NCC1	77
CN(C)CCN(C(=O)c1ccco1)c1nc2cc3c(cc2s1)OCO3	61*
COc1ccc(-c2cc(=NC(CC(C)C)C(=O)O)c3cc(C)ccc3o2)cc1 (stereo not drawn)	98
CNc1nc(-c2cccc(N)c2)cs1	99
CCOC(=O)c1sc(N2C(=O)C(=O)/C(=C(/O)c3ccc(OC)c(C)c3)C2c2ccccc2)nc1C (stereo not drawn)	69*
O=C(O)CCC1CCCCCCCCCCC1	74*
Cc1nnc(N2C(=N)S/C(=C\c3ccccc3Cl)C2=O)s1	100
NC(CSCc1ccccc1Cl)C(=O)O (stereo not drawn)	99
Cc1ccc([C@H]2[C@@H](C#N)[C@H](C#N)N3CCCN23)cc1	99
Cc1cc(NCCN2CCCCC2)c2ccc3ccccc3c2n1	22*
CC(=O)OCC(=O)Nc1ccc(I)cc1C	102
CC1CCC(NC(=O)Cn2c3ccccc3c3cn[nH]c(=O)c32)CC1 (stereo not drawn)	96
Cc1c(C)n(CC(O)CNC2CCCC2)c2ccccc12 (stereo not drawn)	97
COc1ccc(-c2ccc3ccccc3n2)cc1OC	101
CN(C)CCOC(=O)c1ccc2[nH]c3c(c2c1)CSCC3	58*
SMILES	Vaccinia pol inh
O=C1CNC(=O)N1/N=C/c1cccc2ccccc12	100
COc1ccc(-c2cc(=NCCc3ccccc3)c3cc(C)ccc3o2)cc1	41*
COc1cccc(/C(O)=C2\C(=O)C(=O)N(c3ccccn3)C2c2ccccc2)c1 (stereo not drawn)	94
CCc1c(C)nc2ccc(OC)cc2c1Cl	104
COC(=O)[C@@]1(O)CC2OC1(C)n1c3ccccc3c3c4c(c5c6ccccc6n2c5c31)C(=O)NC4 (stereo partly drawn)	98
CN1C2CCC1CC(NC(=O)CS(=O)(=O)c1ccc(F)cc1)C2 (stereo not drawn)	102
O=C(O)C1C2CCC(C2)C1C(=O)O (stereo not drawn)	97
Clc1ccc(-c2cc(-c3ccccc3)n[nH]2)cc1	106
COC(=O)C1CCN(S(=O)(=O)c2ccccc2)CC1	100
O=c1n(CCCN2CCN(c3cccc(Cl)c3)CC2)nc2ccccn12	15*
Cc1[nH]c2ccccc2c1CCN1C(=O)c2ccccc2C1=O	100
COc1cccc(C(=O)N2NC(=O)C=CC2=C(C#N)C#N)c1	101
Cc1ccccc1NC(=O)C(C)n1c(C(F)(F)F)nc2ccccc21 (stereo not drawn)	84
CCCc1cc(=O)oc2cc(OCC)ccc12	95
CC1CCN(CC(O)Cn2c3ccccc3c3ccccc32)CC1 (stereo not drawn)	96
O=C1Nc2ccccc2O/C1=C\c1ccccc1	106
O=c1[nH]c2ccc(N=Cc3ccc(O)cc3)cc2[nH]1	100
O=C(NCCN1CCCCCC1)c1ccc2c(c1)ncn2C1CCCCC1	97
O=C(CSC1=NCCc2ccccc21)c1ccc(-c2ccccc2)cc1	69*
O=C1/C(=C/c2ccco2)CC(c2ccccc2)C/C1=C\c1ccco1 (stereo not drawn)	92
CN(C)CCNc1cc(-c2cccnc2)nc2ccccc12	48*
CCSc1nc(C)c2cc(OC)ccc2n1	100
N#CC1=C(SCC(=O)Nc2ccccc2C(F)(F)F)NC2=C(C(=O)CCC2)C1c1ccco1 (stereo not drawn)	110
CCn1c2ccccc2c2cc(N)ccc21	92
Cc1ccnc(NC(=O)c2cccs2)c1	100
SMILES	Vaccinia pol inh
CC(=O)Oc1cc(C)c(OC(C)=O)c(C)c1C	88
O=S(=O)(c1cc(Cl)cc(Cl)c1)N1CC=C(c2ccccc2)CC1	105
O=C(O)c1ccccc1Nc1ccccc1	99
CC(C)Cn1c2ccccc2c2nc3ccccc3nc21	99
CN1C(=O)/C(=C\c2ccc(O)cc2)SC1=S	114
CCCNC(=O)c1ccc(-n2c(C)cc3c2CCCC3)cc1	89
CCOC(=O)c1cc(C)n(C)c1C	105
CCN1/C(=C\C=C\C(=O)c2ccccc2OC)Sc2ccccc21	111
Cc1cc(-c2nc(-c3ccnn3S(=O)(=O)c3cccc(C(F)(F)F)c3)cs2)no1	101
Cc1csc2sc(COC(=O)Nc3ccccc3)c(C)c12	99
CC1CCN(CCCNC(=O)c2ccc(/C=C3\Oc4ccccc4NC3=O)cc2)CC1	70*
O=C(COc1cc(O)c2c(=O)cc(-c3ccccc3)oc2c1)c1ccccc1	100
Cc1ccc(Cn2nnc3c(=O)n(Cc4ccc(C(F)(F)F)cc4)cnc32)cc1	98
CCOC(=O)C1=C(N)OC(c2cccc(OC)c2)=C(C#N)C1c1ccccc1 (stereo not drawn)	81
CCOC(=O)CSc1nc2ccccc2c(=O)n1-c1ccccc1	100
Cc1ccc(C)n1-c1sccc1C(=O)O	22*
COc1ccc2c(C)nc(/N=C(N)/N=C(\C)c3ccccc3C(=O)O)nc2c1	31*
CNC(=O)COc1ccc(NC(=O)CCn2nc(-c3ccc(Cl)cc3)c3ccccc3c2=O)cc1	100
Clc1ccc(OCc2nc3c4cnn(-c5ccc(Cl)cc5)c4ncn3n2)cc1	112
COc1cc(Br)cc(C=Nc2ccccc2)c1O	111
CC1CCCCN1C(=O)CSc1nnc(-c2ccccc2)o1 (stereo not drawn)	95
CC(O)/C=C\c1cc[n+](C)cc1 (stereo not drawn)	110
CN(C)C=NC(=O)c1ccc(-c2cccs2)s1	80*
Cc1nc(NC2=NCN(Cc3ccccc3)CN2)nc2ccccc12	73*
CN(C)CCC(=O)Nc1nc(-c2ccc(Cl)cc2)cs1	90
SMILES	Vaccinia pol inh
COc1ccc(Nc2ccnc3ccccc23)cc1	98
CN(C)c1ccc(C(=O)OCC(=O)NC2CC2)cc1	107
CC(=O)n1c2ccccc2c2nc(-c3ccncc3)sc21	91
COc1ccc2nc(/N=C(\N)NC(=O)N3c4ccccc4Sc4ccccc43)nc(C)c2c1	100
CNC(=O)CC1Nc2ccccc2NC1=O (stereo not drawn)	103
CSc1nnc(CNC(=O)c2ccccc2)n1-c1ccccc1	101
Cc1ccc(N(CC(O)Cn2c3ccccc3c3ccccc32)S(=O)(=O)c2ccccc2)cc1 (stereo not drawn)	101
NC(CSCc1oc(-c2ccccc2)cc1C(=O)O)C(=O)O (stereo not drawn)	77*
C=C(NCc1ccco1)c1ccc(Cl)cc1	104
O=C(Nc1nc2ccccc2s1)c1ccccc1	101
Oc1ccccc1C=Nc1ccc(-c2nc3ccccc3s2)cc1	100
CCN(CC)CCOc1ccc(/C(C)=N\O)cc1	100
CC(=O)OC1CCCCC1C1=CCCCC1 (stereo not drawn)	104
CC(C)(C)C(=O)Nc1ccc(O)c(-c2nc3ccccc3s2)c1	99
CCn1c(O)c(N=O)n(CC)c1=S	100
CN1CCN(c2ncnc3sc(-c4ccccc4)cc23)CC1	50*
OCC1CN(Cc2ccccc2)C(c2ccccc2)O1 (stereo not drawn)	100
N[C@@H](CC1CCCCC1)C(=O)O	99

Screening results from PubChem BioAssay.
